# Screening results as filed in PubChem BioAssay.
# Rows were chosen to be rich in hits. Some 3.5% of all compounds tested hit in one or more screens of this group.
# TEAD-YAP block = TEAD-YAP interaction inhibition | AID 1259422 | HEK-TIYL cells, TEAD-Gal4/YAP UAS-luciferase luminescence | 640,000 tested, 1.4% active | inhibition, % at 9.12 µM; in the data active = inhibition above about 32%;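 also: 0% = median of test compound wells and 100% = reference inhibitor wells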
# GPR151 activ = activates the human receptor GPR151 | Q8TDV0 | PathHunter beta-arrestin GPR151 cells, luminescence | activation, % at 11.2 µM | 650,000 tested, 1% active | AID 1508602; in the data active = activation above about 4.9%;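 also: 0% = median of compound wells and 100% = cells with positive control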
# FBW7 activator = human FBW7 E3 ligase activation, primary screen; normalized activity (activation), % at 26.1 µM; 650,000 tested, 0.13% active; AlphaScreen FBW7–phospho-cyclin E peptide binding, activator screen; in the data active = normalized activity above about 1.9%;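 also: purified mutant Fbw7 with reduced substrate affinity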
# MITF inh = blocks human microphthalmia-associated transcription factor. AlphaScreen MITF homodimerization, bead proximity signal. inhibition, % at 2.6 µM. 650,000 tested, 0.91% active; in the data active = inhibition above about 50%;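 also: 0% = vehicle wells with protein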
# Target sequence (O75030 whole entry, looked up): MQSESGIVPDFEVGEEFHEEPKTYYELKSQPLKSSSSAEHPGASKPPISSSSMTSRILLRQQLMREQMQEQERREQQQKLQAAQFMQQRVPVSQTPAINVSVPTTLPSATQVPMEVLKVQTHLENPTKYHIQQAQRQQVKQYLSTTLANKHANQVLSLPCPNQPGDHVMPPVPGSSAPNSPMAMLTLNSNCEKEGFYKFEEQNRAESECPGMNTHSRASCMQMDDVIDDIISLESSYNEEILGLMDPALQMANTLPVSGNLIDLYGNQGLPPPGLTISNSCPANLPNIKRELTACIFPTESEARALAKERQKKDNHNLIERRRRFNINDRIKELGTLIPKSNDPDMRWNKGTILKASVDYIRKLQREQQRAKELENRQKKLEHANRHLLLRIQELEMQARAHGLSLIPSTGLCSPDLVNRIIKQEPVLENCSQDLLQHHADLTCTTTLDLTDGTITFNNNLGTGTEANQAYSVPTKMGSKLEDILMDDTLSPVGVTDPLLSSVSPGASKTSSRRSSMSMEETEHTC
# GPR151 conf act = confirmation of human GPR151 activators | shares compounds with GPR151 activ | GPR151 PathHunter beta-arrestin cells, luminescence, 90 min; % of EA-reagent control over plate median | AID 1508609 | activation, % at 11.2 µM | 6,700 tested, under 10 active;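 active = mean percent activation across replicates above the confirmation screen cutoff of 4.91%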
# GPR119 counter = GPR119 activation, counter-screen for GPR151 activators. shares compounds with GPR151 activ. GPR119 PathHunter beta-arrestin cells, luminescence, 90 min; 0 = compound-well median, 100 = enzyme-acceptor control. activation, % at 11.2 µM. 6,700 tested, 0.3% active;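 active = mean percent activation in the counterscreen above 29.09%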;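 also: counterscreen on off-target GPR119 to flag nonselective hits from the GPR151 activator screen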
# An asterisk follows results filed as active; x = not tested or not shown.
SMILES,TEAD-YAP block,GPR151 activ,FBW7 activator,MITF inh,GPR151 conf act,GPR119 counter
COc1ccc(Nc2nccc(NCc3cccc(C(F)(F)F)c3)n2)cn1,9,0,0,-13,x,x
CC1=C(C(=O)OCCc2ccccc2)C(c2ccc(C)s2)NC(=O)N1 (centres undefined),2,5.1*,0,-7,0,-13
CCNC(=O)/C(=C\c1ccc(OC)cc1)NC(=O)c1ccc(Br)cc1,6,5.1*,0,11,0,3
O=C(COc1ccc(Cl)cc1)Nc1ccc2c(c1)C(=O)N(c1ccccc1)C2=O,9,11*,0,8,0,0
CCOC(=O)c1oc2c(C)c(O)ccc2c(=O)c1-c1nncn1-c1ccccc1,2,-1,0,3,x,x
COc1ccc(/C=C2/NC(=O)N(c3cccc(Cl)c3)C2=O)cc1,-12,0,0,-5,x,x
O=C(CCCc1ccccc1)NCCOc1ccccc1,-7,5.2*,0,6,0,-1
CCSc1nc2sccn2c(=O)c1C(=O)Nc1cc(C(C)(C)C)nn1C,-4,5.0*,0,6,1,3
COc1ccc(/C=C2/SC(=S)N(N)C2=O)cc1OC,-11,2,0,8,x,x
COc1ccccc1Cc1noc(-c2cc(Cl)ccc2OC)n1,1,6.3*,0,7,0,-3
O=C(c1ccc(Cl)cc1)C(C(=O)C(F)(F)F)C12CC3CC(CC(C3)C1)C2 (centres undefined),0,1,0,14,x,x
COc1ccc(CCNc2ccnc(Nc3ccc4ncccc4c3)n2)cc1,51*,5.9*,0,63*,0,2
CC(=O)N1CCc2c(sc(NC(=O)/C=C/c3ccc([N+](=O)[O-])cc3)c2C#N)C1,2,0,0,2,x,x
C=CCNC(=O)C(C)N(c1ccccc1)S(C)(=O)=O (centres undefined),-2,8.2*,1,-1,-1,-10
CC(=O)Nc1ccc(S(=O)(=O)Nc2ccc(C(F)(F)F)cc2[N+](=O)[O-])cc1,9,7.8*,0,6,1,15
O=C(c1cccc([N+](=O)[O-])c1)N1CCN=C1SCc1ccccc1F,3,1,0,-9,x,x
CC(C)c1ccc(-n2cc(-c3ccc(C(=O)N4CCCC4)cn3)cn2)cc1,19,6.2*,0,8,0,7
COc1cccc(-c2nnc(SCC(=O)Nc3ccc(C(N)=O)cc3)n2N)c1,4,0,0,2,x,x
Cc1ccc(C2=NN(S(C)(=O)=O)C(c3ccccc3F)C2)cc1 (centres undefined),-40,0,0,-3,x,x
CC(Oc1cccc(Br)c1)C(=O)Nc1ccc2c(c1)OCO2 (centres undefined),0,5.4*,0,9,0,0
O=C(c1ccccc1)N1CCN(c2nc3ccccc3s2)CC1,-20,0,0,2,x,x
COc1ccc(N2CCN(c3ncnc4c3cnn4C)CC2)cc1,-4,0,0,0,x,x
CN1C(=O)c2cccc(NC(=O)c3ccc4ccccc4c3)c2C1=O,0,7.6*,0,3,1,4
CCOc1ccc2nc(NC(=O)c3cccs3)sc2c1,31,-9,0,-12,x,x
COc1cc(CN2CCCC2)cc(OC)c1OC,2,-1,0,-1,x,x
SMILES,TEAD-YAP block,GPR151 activ,FBW7 activator,MITF inh,GPR151 conf act,GPR119 counter
COc1cccc(C=Nc2ccc(C)c(F)c2)c1O,7,5.8*,0,-2,0,11
CN1C(=O)/C(=C/c2ccc(N3CCCC3)c(F)c2)C(=O)NC1=S,8,1,0,-17,x,x
CC(=O)Oc1cccc(N2C(=O)C3C4C=CC(O4)C3C2=O)c1 (centres undefined),0,0,0,-6,x,x
O=C(Nc1ccc2c(c1)OCO2)Nc1ccc(Br)cn1,-81,6.5*,0,10,0,-5
O=C(CSc1nc2ccccc2[nH]1)Nc1cccc(Cl)c1,-7,5.1*,0,4,0,-2
CC1(C2CCN(Cc3ccc4c(c3)Cc3ccccc3-4)CC2)NC(=O)NC1=O (centres undefined),9,2,0,-11,x,x
COC(=O)CC1(O)c2ccccc2C(=O)N1Cc1ccccc1 (centres undefined),7,1,0,12,x,x
COc1c(C(=O)Nc2ccc(Cl)cn2)ccc2ccccc12,-39,5.5*,0,11,-1,-3
CC(C)(C)NC(=O)Cn1c2ccccc2n2c(SCc3ccccn3)nnc12,13,-2,1,11,x,x
COc1ccc(C(=O)Nc2cccc(-c3nc4ncccc4o3)c2C)cc1[N+](=O)[O-],6,1,0,12,x,x
CCOc1cc(N2CCOCC2)c(OCC)cc1NC(=O)CN(CC)C1CCCCC1,13,0,0,-2,x,x
CN(C)CCNC(=O)C(=O)NCC(c1ccco1)S(=O)(=O)c1ccc(F)cc1 (centres undefined),13,1,1,15,x,x
O=[N+]([O-])c1ccc(CSC2=NCCN2)cc1,20,7.2*,0,-3,0,-6
CCc1ccccc1N(CC(=O)Nc1ccccc1SC)S(C)(=O)=O,0,5.6*,0,4,0,-6
Cc1ccc(NC(=O)Cn2cnc3sc(C(=O)Nc4ccccc4)c(C)c3c2=O)cc1,11,8.9*,1,6,0,2
CC(=O)N1CCc2ccc(S(=O)(=O)N3CCCc4ccccc43)cc21,54*,6.7*,0,5,0,2
Cc1c(C(=O)OC(C)C)sc(NC(=O)c2cc(Cl)ccc2Cl)c1C#N,4,1,0,-1,x,x
CCn1c(SCC(=O)Nc2ccc(C(=O)OC)cc2)nc2cccnc21,4,5.5*,0,12,0,-6
CC(C)(C)OC(=O)N1CCN(c2nccc(-c3ccc(-c4ccc(Cl)cc4)s3)n2)CC1,x,5.3*,x,x,0,7
Cc1cc(S(=O)(=O)N2CCCC(CNC(=O)c3cc4ccccc4[nH]3)C2)c(C)s1 (centres undefined),0,6.2*,0,9,0,-2
CCN(CC)C(=O)C1CCCN(Cc2ccc(C)o2)C1 (centres undefined),15,0,0,39,x,x
NC1=NN=C(c2ccc3c(c2)OCCO3)CS1,-13,0,0,1,x,x
Cc1ccc(F)c(NC(=O)NC2CCCCC2)c1,-26,-1,0,4,x,x
